The results in this text go back to the supplement of paper PMC13094657.

± gives the standard deviation of the averaged measurements.

For assay [1], the system named is MDA-MB-231. Briefly: cell viability relative to vehicle unstimulated control (fraction); higher = more viable cells. To be noted: pre-treatment time: 18 h then 24 h IFNg/TNF.
Assay [2] deals with MDA-MB-231. As to the kind of experiment: kynurenine production, fold change vs DMSO IFNg/TNF control; higher = more kynurenine produced (less inhibition). To be noted: pre-treatment time: 18 h then 24 h IFNg/TNF. Summed up:
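MDA-MB-231 cells were seeded in 96-well plates at 7 × 10^4/well and, 24 h later, pre-treated for 18 h with each natural product in 0.1% DMSO. They were then stimulated for 24 h at 37°C with IFNγ (1 U/ml) and TNF (6.25 ng/ml). Supernatants were treated with trichloroacetic acid and p-dimethylaminobenzaldehyde and read at 492 nm against 0–100 μM standards. Kynurenine production is expressed as fold change over cytokine-stimulated vehicle wells on the same plate and, in the first screening round, averaged across duplicate plates.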
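Wherever cell viability relative to vehicle unstimulated control is given: viability of the cells left after supernatant collection, read with Deep Blue dye added for 4 h, as absorbance at 570 nm minus 600 nm.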

In the case of `CC(C)=CCC[C@H](C)CC=O` [(S)-(-)-Citronellal] (compound dose: 10 uM), in assay [1], the cell viability stood at 1.04 ± 0.05. Also, the kynurenine production in assay [2] came out at 1.14 ± 0.18.
On the same counts, the results for `C[C@H]1O[C@@H](Oc2ccc(COC(=O)CC(O)(CC(=O)OCc3ccc(O[C@@H]4O[C@H](CO)[C@@H](O)[C@H](O)[C@H]4O)cc3)C(=O)Oc3ccc(O[C@H]4O[C@H](CO)[C@@H](O)[C@H](O)[C@H]4O)cc3)cc2)[C@H](O)[C@@H](O)[C@@H]1O` (stereo partly specified) [Parishin] (compound dose: 10 uM) are 0.985 ± 0.054 and 0.792 ± 0.13.
On the same counts, the results for `C=C1C(=O)O[C@@H]2/C=C(\C)CC/C=C(\C)CC[C@@H]12` [Costunolide] (compound dose: 10 uM) are 1.03 ± 0.059 and 0.474 ± 0.063.
On the same counts, the results for `CC1C(=O)OC2C(O)C34C5CC(C(C)(C)C)C36C(OC(=O)C6O)OC4(C(=O)O5)C12O` (stereo unspecified) [Ginkgolide B] (compound dose: 10 uM) are 0.9 ± 0.12 and 1.18 ± 0.033.
As to `CC1=CCC2CC1C2(C)C` (stereo not drawn) [(-)-α-Pinene] (compound dose: 10 uM), the cell viability in assay [1] was found to be 1.01 ± 0.035. Also, the kynurenine production in assay [2] was 1.21 ± 0.14.
On the same counts, the results for `CC[C@@H](C(=O)[C@@H](C)[C@@H](O)[C@H](C)CCc1ccc(C)c(O)c1C(=O)O)[C@H]1O[C@](CC)([C@H]2CC[C@](O)(CC)[C@H](C)O2)C[C@@H]1C` [Lasalocid (sodium)] (compound dose: 10 uM) are 0.865 ± 0.04 and 0.37 ± 0.0038.
Consider `CC(C)=CCC[C@@H](C)CC=O` [Citronellal] (compound dose: 10 uM), for which the cell viability in assay [1] came to 1.067 ± 0.0084. Further, the kynurenine production in assay [2] was found to be 1.22 ± 0.043.
For `CC1(C)[C@@H](O)CC[C@]2(C)[C@H]3C(=O)C=C4[C@H]5C[C@@](C)(C(=O)O)CC[C@]5(C)CC[C@@]4(C)[C@]3(C)CC[C@@H]12` [18α-Glycyrrhetinic acid] (compound dose: 10 uM), in that order: 1.06 ± 0.11 and 0.943 ± 0.14.
For `CC1(C)CC[C@]2(C)CC[C@]3(C)C(=CC[C@@H]4[C@@]5(C)CC[C@@H](O)[C@](C)(C(=O)O)[C@@H]5CC[C@]43C)[C@@H]2C1` [alpha-Boswellic acid] (compound dose: 10 uM), in that order: 0.953 ± 0.011 and 0.911 ± 0.028.
On the same counts, the results for `C=C1C(=O)O[C@@H]2C[C@@]3(C)CCC[C@H](C)C3=C[C@H]12` [Alantolactone] (compound dose: 10 uM) are 0.909 ± 0.023 and 0.0823 ± 0.017.
Regarding `C[C@H]1[C@H](C)CC[C@]2(C(=O)O)CC[C@]3(C)C(=CC[C@@H]4[C@@]5(C)CCC(=O)C(C)(C)[C@@H]5CC[C@]43C)[C@H]12` [Ursonic acid] (compound dose: 10 uM), the cell viability in assay [1] is 0.9233 ± 0.0046. In addition, in assay [2], the kynurenine production was 0.733 ± 0.12.
On the same counts, the results for `C=C1C[C@@]23CC[C@H]4[C@@](C)(CCC[C@@]4(C)C(=O)O[C@@H]4O[C@H](CO)[C@@H](O)[C@H](O)[C@H]4O[C@@H]4O[C@H](CO)[C@@H](O)[C@H](O)[C@H]4O)[C@@H]2CC[C@]1(O[C@@H]1O[C@H](CO)[C@@H](O)[C@H](O[C@@H]2O[C@H](CO)[C@@H](O)[C@H](O)[C@H]2O)[C@H]1O[C@@H]1O[C@H](CO)[C@@H](O)[C@H](O)[C@H]1O)C3` [Rebaudioside D] (compound dose: 10 uM) are 0.931 ± 0.038 and 0.9927 ± 0.0066.
On to `COC(=O)C[C@](O)(CCCC(C)(C)O)C(=O)O[C@@H]1C(OC)=C[C@]23CCCN2CCc2cc4c(cc2[C@H]13)OCO4` [Homoharringtonine] (compound dose: 10 uM), for which, in assay [1], the cell viability amounted to 0.382. Moreover, the kynurenine production in assay [2] was 0.125 ± 0.08.
On the same counts, the results for `C[C@@H]1C[C@@H]([C@@H](O)C(C)(C)O)O[C@H]2C[C@@]3(C)C(=C12)C[C@H](O)[C@H]1[C@@]2(C)CCC(=O)C(C)(C)[C@@H]2CC[C@@]13C` [Alisol F] (compound dose: 10 uM) are 0.991 ± 0.032 and 0.848 ± 0.048.
For the compound `C=C1[C@H](OC(C)=O)[C@@H](O)[C@@H](OC(=O)c2cccnc2)C(C)(C)/C=C/[C@H](C)[C@H](OC(C)=O)[C@@]2(O)C[C@@](C)(OC(C)=O)[C@H](OC(=O)c3ccccc3)[C@@H]2[C@H]1OC(C)=O` [Jatrophane 5] (compound dose: 10 uM), the cell viability in assay [1] was 1.12 ± 0.027. The kynurenine production in assay [2] was 0.90473 ± 0.00055.
For `C=C1[C@H](OC(=O)c2cccnc2)C[C@H]2[C@@H](/C=C(\C)C(=O)[C@@]3(OC(C)=O)C[C@H](C)[C@H](OC(=O)c4ccccc4)[C@@H]3[C@H]1OC(C)=O)C2(C)C` [Euphorbia factor L9] (compound dose: 10 uM), in that order: 1.07 ± 0.095 and 0.226 ± 0.028.
Regarding `CC(C)=CCC[C@](C)(O[C@@H]1O[C@H](CO)[C@@H](O)[C@H](O)[C@H]1O)[C@H]1CC[C@]2(C)[C@@H]1[C@H](O)C[C@@H]1[C@@]3(C)CC[C@H](O)C(C)(C)[C@@H]3[C@@H](O[C@@H]3O[C@H](CO)[C@@H](O)[C@H](O)[C@H]3O)C[C@]12C` [Ginsenoside Rg1] (compound dose: 10 uM), the cell viability in assay [1] was 0.975 ± 0.025. The kynurenine production in assay [2] was found to be 0.782 ± 0.22.
Turning to `C[C@@H]1O[C@@H](O[C@H]2[C@H](O[C@H]3CC[C@@]4(C)[C@@H](CC[C@]5(C)[C@@H]4CC=C4[C@@H]6CC(C)(C)CC[C@]6(C(=O)O)CC[C@]45C)[C@]3(C)CO)OC[C@H](O)[C@@H]2O)[C@H](O)[C@H](O)[C@H]1O` [alpha-Hederin] (compound dose: 10 uM), the cell viability in assay [1] worked out at 0.932 ± 0.067. In addition, the kynurenine production in assay [2] is 0.875 ± 0.14.
As to `CC1OC2OC3C(OCC(O)C3O)OC(=O)C34CCC(C)(C)CC3C3=CCC5C6(C)CC(O)C(OC7OC(CO)C(O)C(O)C7OC7OCC(OC(=O)CC(C)(O)CC(=O)OC1C(OC1OCC(O)C(O)C1O)C2O)C(O)C7O)C(C)(CO)C6CCC5(C)C3(C)CC4O` (stereo unspecified) [Tubeimoside II] (compound dose: 10 uM), the cell viability in assay [1] was 0.387 ± 0.0057. In assay [2], the kynurenine production worked out at 0.21 ± 0.0034.
For `COC(=O)C1=CO[C@@H](O[C@@H]2O[C@H](CO)[C@@H](O)[C@H](O)[C@H]2O)[C@@H]2C(CO)=CC[C@H]12` [Geniposide] (compound dose: 10 uM), in that order: 0.947 ± 0.031 and 0.939 ± 0.023.
On the same counts, the results for `C[C@@H]1CC[C@H]2C(C)(C)[C@H]3C[C@@]12CC[C@@]3(C)O` [Cedrol] (compound dose: 10 uM) are 0.977 ± 0.06 and 1.06 ± 0.019.
On the same counts, the results for `C=CC(=C)CCC=C(C)C` [Myrcene] (compound dose: 10 uM) are 1.02 ± 0.055 and 0.867 ± 0.1.
Regarding `O=C1C[C@@H](c2ccc(O)cc2)Oc2cc(O)cc(O)c21` [Naringenin] (compound dose: 10 uM), the cell viability in assay [1] came out at 0.921 ± 0.013. For the same compound, in assay [2], the kynurenine production turned out to be 0.772 ± 0.011.
On the same counts, the results for `CC(C)=CCC[C@](C)(O[C@@H]1O[C@H](CO[C@@H]2O[C@@H](CO)[C@H](O)[C@H]2O)[C@@H](O)[C@H](O)[C@H]1O)[C@H]1CC[C@]2(C)[C@@H]1[C@H](O)C[C@@H]1[C@@]3(C)CC[C@H](O[C@@H]4O[C@H](CO)[C@@H](O)[C@H](O)[C@H]4O[C@@H]4O[C@H](CO)[C@@H](O)[C@H](O)[C@H]4O)C(C)(C)[C@@H]3CC[C@]12C` [Ginsenoside Rc] (compound dose: 10 uM) are 0.9496 ± 0.0049 and 0.744 ± 0.044.
On the same counts, the results for `C=C(C=O)[C@H]1CC[C@H](C)[C@H]1C=O` [dolichodial] (compound dose: 10 uM) are 1 ± 0.032 and 0.897 ± 0.018.
For `C=C(C(=O)O)[C@@H]1CC[C@@H](C)[C@@H]2CCC(C)=C[C@@H]21` [Artemisinic acid] (compound dose: 10 uM), in that order: 1.08 ± 0.11 and 0.889 ± 0.031.
`C=C1C(=O)O[C@H]2[C@H]1CCC(C)=C1CC[C@@](C)(O)[C@@H]12` [Micheliolide] (compound dose: 10 uM): the cell viability in assay [1] stood at 0.904 ± 0.063. Further, the kynurenine production in assay [2] was 0.591 ± 0.11.
On the same counts, the results for `C=C(C)[C@@H]1CC=C(C)CC1` [(-)-Limonene] (compound dose: 10 uM) are 1.1 ± 0.035 and 0.935 ± 0.21.
For `C=C(C)[C@H]1C=C[C@@](C)(O)CC1` [cis-Isolimonenol] (compound dose: 10 uM), in that order: 0.972 ± 0.02 and 0.813 ± 0.11.
On the same counts, the results for `C=C[C@]1(C)C[C@@H](OC(=O)CO)[C@]2(C)[C@H](C)CC[C@]3(CCC(=O)[C@@H]32)[C@@H](C)[C@@H]1O` [Pleuromutilin] (compound dose: 10 uM) are 1.01 ± 0.057 and 0.861 ± 0.094.
For the compound `Cc1ccc(C(C)C)cc2c(C)ccc1-2` [Guaiazulene] (compound dose: 10 uM), the cell viability in assay [1] was determined as 1.1 ± 0.013. For the same compound, in assay [2], the kynurenine production turned out to be 0.915 ± 0.21.
For `CC(CC(=O)C[C@@H](C)[C@H]1CC(=O)[C@@]2(C)C3=C(C(=O)C[C@]12C)[C@@]1(C)CCC(=O)C(C)(C)[C@@H]1C[C@@H]3O)C(=O)O` (stereo partly specified) [Ganoderic acid D] (compound dose: 10 uM), in that order: 0.916 ± 0.036 and 0.869 ± 0.11.
For `CC(C)=CCC[C@](C)(O)[C@H]1CC[C@]2(C)[C@@H]1[C@H](O)C[C@@H]1[C@@]3(C)CC[C@H](O[C@@H]4O[C@H](CO)[C@@H](O)[C@H](O)[C@H]4O[C@@H]4O[C@H](CO)[C@@H](O)[C@H](O)[C@H]4O)C(C)(C)[C@@H]3CC[C@]12C` [20(S)-Ginsenoside Rg3] (compound dose: 10 uM), in that order: 1 ± 0.046 and 0.969 ± 0.28.
On the same counts, the results for `O=c1ccn2c(n1)O[C@H]1[C@H](O)[C@@H](CO)O[C@H]12` [2,2'-Anhydrouridine] (compound dose: 10 uM) are 0.906 ± 0.036 and 0.923 ± 0.092.
Turning to `C[C@H]1O[C@@H](Oc2c(-c3cc(O)c(O)c(O)c3)oc3cc(O)cc(O)c3c2=O)[C@@H](O)[C@@H](O)[C@@H]1O` [Myricitrin] (compound dose: 10 uM), the cell viability in assay [1] turned out to be 0.988 ± 0.021. Further, the kynurenine production in assay [2] was found to be 0.694 ± 0.16.
On the same counts, the results for `COc1ccc(-c2coc3cc(O)ccc3c2=O)cc1` [Formononetin] (compound dose: 10 uM) are 0.988 ± 0.032 and 0.873 ± 0.0092.
Take `C/C1=C\[C@@H]2[C@H](CC/C(C)=C/CC(=O)/C(C)=C/CC1)C2(C)C` [5-ketocasbene/9-ketocasbene] (compound dose: 10 uM): the cell viability in assay [1] stood at 1.155 ± 0.0076. The kynurenine production in assay [2] was 1.03 ± 0.12.
For `COc1ccc(-c2cc(=O)c3c(O)c(OC)c(O[C@@H]4O[C@H](CO[C@@H]5O[C@@H](C)[C@H](O)[C@@H](O)[C@H]5O)[C@@H](O)[C@H](O)[C@H]4O)cc3o2)cc1` [Pectolinarin] (compound dose: 10 uM), in that order: 0.833 ± 0.26 and 0.907 ± 0.2.
